# High-throughput results as filed in PubChem.
# Most compounds without a hit are left out; they make up all but 0.67% or so of the library.
# TcdB GH inh – inhibitors of Clostridioides difficile toxin B glycohydrolase. P18177. TcdB glycohydrolase enzymatic assay, plate reader. inhibition, % at 9.99 µM. actives 0.24% (n = 350,000); in the data active = inhibition above about 10%
# Sa RN4220 lethal – S. aureus RN4220 growth inhibition | OD600, 16 h | inhibition, % (concentration not given with the values) | actives 0.33% (n = 330,000) | AID 1259311; in the data active = inhibition above about 85%
# Sa ugtP lethal – growth inhibition of S. aureus ugtP deletion strain. S. aureus RN4220 ugtP deletion, OD600 growth, 16 h. growth inhibition, % (concentration not given with the values). actives 0.54% (n = 330,000); in the data active = growth inhibition above about 68%
# Vc quorum ag – induces V. cholerae light production without autoinducers; V. cholerae BH1578 lux reporter, luminescence, 6 h; activation, % at 18.7 µM; actives 0.16% (n = 350,000); AID 588436; in the data active = activation mostly above about 9.7%, no sharp cut-off
# Hits are given with their value; 0 = inactive; - = no result shown; ! = not active in a repeat.
SMILES,TcdB GH inh,Sa RN4220 lethal,Sa ugtP lethal,Vc quorum ag
Cc1ccn(CCC(=O)NC2CC(C)(C)Cc3c2cnn3-c2ccccc2C)n1 (stereo not given),10,0,0,0
NC(N)=NN=Cc1ccc(OCc2ccccc2Cl)cc1,-,100,101,-
Oc1ccccc1-c1cc(C(F)(F)C(F)F)nc(-c2ccccc2)n1,-,0,0,0
CC1=C(C(=O)OCC(Cl)(Cl)Cl)N2C(=O)C(NC(=O)Cc3ccccc3)C2SC1 (stereo not given),0,0,0,0
CC(=O)OC1CCC2(C=NO)C(=CCC3C4CCC(=O)C4(C)CCC32)C1 (stereo not given),-,0,0,-
CCc1ccc(NC(=O)c2cc(C)on2)cc1,11,0,0,0
CCOC(=O)C1C2COc3ccc(OC)cc3C2N2C(=O)c3cc(OC)c(OC)cc3NC(=O)[C@@]12C (stereo not given in full),-,0,0,-
CC(CCCCC=CC(=O)O)OC1OC(C)C(O)CC1O (stereo not given),-,0,0,-
COc1ccc(N=Nc2cc(OC)c(N)cc2OC)cc1,10.5,0,0,0
CCCn1c(=O)[nH]c(=O)c2c1nc(-c1ccc(C#N)cc1)n2CCOC,0,0,0,0
O=C(c1cccs1)c1coc2ccc(O)cc12,-,0,0,0
C#CCOCCOCCOCCNc1nc(N2CCN(C(=O)C(CCCCN)n3cc(CCC(=O)O)nn3)CC2)nc(N2CCN(C(=O)C(C(C)CC)n3cc(CCCCN)nn3)CC2)n1 (stereo not given),-,0,0,-
O=C(CCN1C(=O)/C(=C/c2ccccc2Cl)SC1=S)NC1=NCCS1,0,0,86.7,0
COc1ccc(-n2nnnc2S(=O)(=O)Cc2ccc(C(=O)O)cc2)cc1,-,0,95.3,0
C[C@H]1[C@H](C)CC[C@]2(C(=O)O)CC[C@]3(C)C(=CC[C@@H]4[C@@]5(C)CC[C@H](O)C(C)(C)[C@@H]5CC[C@]43C)[C@H]12,0,-,-,0
Cc1ccccc1C=NNc1ccnc2cc(Cl)ccc12,-,98.4,99.1,-
C=CCOC(=O)C1=CC(c2ccc(C(F)(F)F)cc2)CC(OCCCCO)O1 (stereo not given),-,0,0,-
Cc1nc2ccccn2c1C(O)=C1C(=O)C(=O)N(CCN(C)C)C1c1cccnc1 (stereo not given),-,0,0,-
CC(=NNC(=O)c1ccc(CN2CCc3ccccc3C2)cc1)c1ccccc1O,-,0,0,-
Cc1ccc(C[n+]2ccccc2)cc1,0,0,0,0
COc1cc(NN=C(C)c2ccc(O)c(C)c2)nc(-c2ccccc2)n1,-,0,0,-
CC(C)N=C(NC#N)SCc1ccccc1,-,0,0,0
CC(CCC(=O)O)C1CCC2C3C(=O)CC4CC(=O)CC[C@]4(C)C3CC(=O)[C@]12C (stereo not given in full),-,0,0,-
Cc1ccc(C[n+]2c(-c3ccc(C)cc3)cc(-c3ccc(C)cc3)cc2-c2ccc(C)cc2)cc1,-,100.8,100.6,0
CCOC(=O)C1CCN(c2c(C(=O)c3ccccc3)cnc3ccc(Cl)cc23)CC1,0,0,100,0
SMILES,TcdB GH inh,Sa RN4220 lethal,Sa ugtP lethal,Vc quorum ag
Cc1nn(-c2ccccc2)c(Cl)c1C=NNc1ccc(S(=O)(=O)Nc2ccccc2C(=O)O)cc1[N+](=O)[O-],-,0,0,-
CC1(C)CC[C@]2(C(=O)O)CC[C@]3(C)C(=CCC4[C@@]5(C)CCC(O)C(C)(C)C5CC[C@]43C)C2C1 (stereo not given in full),-,0,91!,-
CC(=O)c1ccccc1OC(=O)c1ccc(-c2ccccc2)cc1,0,0,100.3,0
O=C(Nc1nnc(-c2ccccc2Cl)o1)c1nc2ccccc2s1,0,99,100,0
Cc1cc(C)c(NC(=O)c2cn3c4c(c(N5CCN(C)CC5)c(F)cc4c2=O)OCC3C)c(C)c1 (stereo not given),0,0,0,0
CCN1C(=O)C2C(c3ccc(C)cc3)N3C(=O)N(c4cccc(Br)c4)C(=O)[C@@]3(CC)C2C1=O (stereo not given in full),-,0,0,-
CCOc1cc(C=NNC(N)=O)cc(Br)c1OCC(=O)Nc1ccccc1C,-,0,0,-
Cc1ccc(NC(=O)c2cc(C)on2)cc1,-,0,0,0
CCCCCC1CCC(c2ccc(/C(N)=N/O)cc2)CC1 (stereo not given),0,0,99.9,0
COc1ccc(C2CC(C(F)(F)F)n3nc(C(=O)NCc4c(C)nn(C)c4C)c(Cl)c3N2)cc1 (stereo not given),-,0,0,0
CCN1/C(=C/C=C/C=C/C=C/c2sc3ccccc3[n+]2CC)Sc2ccccc21,0,91.6,98.1,0
CC(C)N=C(NC#N)SCc1ccc(Br)cc1,-,0,0,30
COCc1cc(N2CCCCC2)nc(-c2ccccc2)n1,0,0,0,0
C[C@H](CO)N1C[C@H](C)[C@@H](CN(C)C(=O)Nc2ccc(C(F)(F)F)cc2)Oc2c(cccc2N(C)C)C1=O,14.1,-,-,0
Cc1nc2cc(C(=O)OCC(=O)Nc3cccc(Cl)c3)ccc2n1-c1ccccc1,0,0,99.4,0
COc1cc(OC)nc(NC(=O)CS(=O)(=O)c2ccccc2)n1,-,0,0,33.3
C(=Nc1nccs1)c1cccnc1,-,0,0,-
Cc1ccc(-c2csc(NCCn3c(-c4ccncc4)nc4cc(C(F)(F)F)ccc43)n2)cc1,0,93.7,0,0
Cc1noc(C)c1NC(=O)N(C)C[C@@H]1Oc2ccc(NC(=O)C3CCCCC3)cc2C(=O)N([C@@H](C)CO)C[C@H]1C,12.5!,0,0,0
CON=C(C(=O)NC1C(=O)N2C(C(=O)O)=C(COC(C)=O)CSC12)c1csc(N)n1 (stereo not given),-,100.4,100.0,-
COC(=O)C1=C(c2cccc(OCc3ccccc3)c2)CC2CCC1N2C(=O)NCc1ccccc1OC (stereo not given),-,0,0,-
O=C(NC1CC=CCC(CC(=O)N(CCO)Cc2ccccc2)C(=O)NC(Cc2ccccc2)COC1=O)OCC1c2ccccc2-c2ccccc21 (stereo not given),-,0,0,-
COc1ccc(N(C(=O)c2ccncc2)S(=O)(=O)c2ccccc2)cc1,0,0,0,0
CCOC(=O)c1cc2c(OC)ccc(OC)c2n1CC(=O)c1ccccc1,0,0,89,0
N#CC(=NNc1ccc(S(=O)(=O)N2CCOCC2)cc1)C(N)=O,-,0,0,-
SMILES,TcdB GH inh,Sa RN4220 lethal,Sa ugtP lethal,Vc quorum ag
COC(=O)c1ccc(S(=O)(=O)c2ccc([N+](=O)[O-])cc2)cc1,0,-,-,0
Cc1ccc(C)c2sc(NC(=O)c3ccc(N4C(=O)CCC4=O)cc3)nc12,22.6,0,0,0
CCOC(=O)C1Oc2ccccc2C(c2ccc(C)cc2)=C1C(=O)OC (stereo not given),0,0,95,0
O=C1CCCC=CCC(CC(=O)N(CCO)Cc2ccccc2)C(=O)NCCO1 (stereo not given),-,0,0,-
COc1cccc(C=c2sc(=C(C#N)C(=O)N3CCOCC3)n(-c3ccccc3)c2=O)c1,-,0,0,-
C[n+]1ccc(C=NNc2nc(Cl)c(C#N)c(Cl)c2Cl)cc1,-,0,0,-
O=C(NC(=S)NNS(=O)(=O)c1ccccc1)c1cccnc1,11,0,0,0
CCOC(=O)c1sc(NC(=O)c2cccnc2)c(C#N)c1C,0,0,85,-
O=C(Nc1ccc(Cl)c(Cl)c1)ON=Cc1ccncc1,-,100,101,-
O=C(O)CCC(=NNC(=O)c1cccs1)c1ccccc1,-,0,0,-
Cc1[nH]cnc1C(=O)NN=Cc1ccc([N+](=O)[O-])s1,-,100.5,100.5,-
Clc1ccc2c(NN=Cc3ccc(Br)cc3)ccnc2c1,-,100.5,100.7,-
CCNC1CN(CCCOC)S(=O)(=O)c2sc(S(N)(=O)=O)cc21 (stereo not given),-,0,0,-
CO[C@@]12[C@H](COC(N)=O)C3=C(C(=O)C(C)=C(N)C3=O)N1C[C@@H]1N[C@@H]12,0,-,-,58.1
NC1CCN(c2c(F)cc3c(=O)c(C(=O)O)cn(C4CC4)c3c2Cl)C1 (stereo not given),0,100.2,100.1,0
